The values that follow come from PubChem BioAssay AID2716 (Broad Institute, 2010).

The structures appear in SMILES notation. About 3,300 (1%) of roughly 320,000 compounds were called active. The sample holds actives, similar compounds and a random draw of the others, so the mix is not that of the screen. Unmarked numbers belong to inactive results.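 How the source made its calls: active means every valid replicate shows activation above 250% relative to neutral control wells; inactive means the rest, any valid replicate at or below 250%.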

A short description of the assay: yeast Mot1-301 growth rescue at high temperature, primary screen, SUMOylation pathway inhibitor project, S. cerevisiae, ATP luminescence, 38.5C (AID 2716).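 Further: OY570 slx delta 5 strain wells were the positive control but not used for scaling.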 As to conditions: S. cerevisiae Mot1-301 growth rescue, at 18.8 µM, hits give high values, percent above DMSO median, 100 means doubled.
As to `CCCCn1c(N)c(N(CC(C)C)C(=O)c2cccc(S(=O)(=O)N3CCN(C(C)=O)CC3)c2)c(=O)[nH]c1=O`, the growth rescue is -9.04%.
To `CC(C)C[C@H](NC(=O)Nc1cccc(C(F)(F)F)c1)C(=O)O` belongs -3.86%; to `Cc1ccc(-n2c(SCC(=O)NCCC3=CCCCC3)nc3n[nH]c(C)c3c2=N)cc1Cl`, 4.94%.
As to `Cc1ccc2c(c1)C(O)(CC(=O)c1cccnc1)C(=O)N2` (stereo unspecified), the growth rescue is 1220% (active).
To `COCc1c(C(=O)N/N=C\c2cccnc2)nnn1-c1nonc1N` belongs 0.433%.
To `COC(=O)c1ccc2c(C(C)(C)O)c(C(C)(C)O)[nH]c2c1` belongs 6.47%; to `N#CC1=C(N)Oc2[nH]c(=S)[nH]c(=O)c2C12C(=O)Nc1ccccc12` (stereo unspecified), -12%; to `Cc1cccc(NC(=O)CN2CCN(C(=O)C3CCN(C(=O)/C=C/c4ccccc4)CC3)CC2)c1C`, -7.86%.
As for `COC(=O)C1CCN(CC(N)=O)CC1`, the figure is -5.03%; as for `COCCCN1C(=O)c2ccc(C(=O)Nc3ccc(OC)cc3OC)cc2C1=O`, 994% (active).
`COc1ccc(NC(=O)CSc2ccc(-c3ccco3)nn2)c(OC)c1`: the growth rescue was -3.7%.
To `COC(=O)C1(S(=O)(=O)C2(C(=O)OC)CCCC2)CCCC1` belongs -10%.
`CNS(=O)(=O)c1ccc(NC(=O)Nc2ccc3c(c2)OCO3)cc1`: the growth rescue is -8%.
As for `O=C(O)C1C2C=CC(C2)C1C(=O)NCc1ccccc1` (stereo unspecified), the figure is -11%; as for `COC(=O)C1C(=O)CC(C)(O)C(C(=O)OC)C1c1ccc2c(c1)OCO2` (stereo unspecified), -11.2%.
Regarding `Cc1ccc(SCC(=O)NC(=O)NCc2ccco2)c(C)c1`, the growth rescue is -8.85%.
As for `COc1ccc(CCNC(=O)/C(C#N)=C2\N=C(NC(=O)c3cccs3)c3ccccc32)cc1`, the figure is -22.6%; as for `CCCCN(C(=O)COc1ccc(NC(C)=O)cc1)C1CCS(=O)(=O)C1` (stereo unspecified), 0.599%; as for `CC1Sc2ccc(C(=O)NCc3ccccc3Cl)cc2NC1=O` (stereo unspecified), -10.2%.
Take `CCc1cc(-c2nnc(SCC(=O)NC3CC3)n2C)cs1`: the growth rescue was -5.06%.
As for `COc1ccc(Cl)cc1NC(=O)Cn1nc(-c2ccc(C)cc2)n(C)c1=S`, the figure is 283%; as for `CO/N=C(/CS(=O)(=O)c1ccc(Br)cc1)c1ccc(OC)cc1`, -7.59%; as for `O=C1CC(c2ccccc2)C(=O)N1c1cccc(O)c1` (stereo unspecified), 564% (active).
As for `O=S(=O)(Nc1ncnc2sccc12)c1cccc(F)c1`, the figure is 5.08%; as for `Cc1cc(C)n(CCC(=O)N2CCN(S(=O)(=O)c3ccc(C)c(C)c3)CC2)n1`, 315% (active).
As to `COc1ccc(Cc2nnc(SCC(=O)N(c3ccccc3)C(C)C)n(N)c2=O)cc1`, the growth rescue is 2.77%.
To `C/C(CC(=O)NC(C)c1ccccc1)=N\NC(N)=S` (stereo unspecified) belongs 317% (active).
As for `Cc1cccc(OCC(=O)NCCNC(=O)c2cccnc2)c1`, the figure is 220%; as for `O=Cc1ccc(Oc2cccc(C(F)(F)F)c2)nc1`, 554% (active); as for `O=C(NCc1ccco1)C(c1ccncc1)N(C(=O)Cn1nnc2ccccc21)c1ccccc1` (stereo unspecified), 5.81%.
As for `Cc1ccc(Cc2nnc(SCC(=O)Nc3ccc(C)cc3C)[nH]c2=O)cc1`, the figure is 3.03%; as for `CCc1nccn1S(=O)(=O)c1cccc([N+](=O)[O-])c1`, 1.13%.
Consider `Cc1ccc(N2C(=O)CC(Sc3ncn[nH]3)C2=O)cc1` (stereo unspecified), for which the growth rescue is 287% (active).
To `COc1ccc(CCC(=O)c2ccc(OC)cc2)cc1` belongs 34.5%; to `Clc1ccc(Nc2ccc3ccccc3n2)cc1`, 30.7%.
With `COCCn1c(C)cc(C(=O)CSc2nnc(C3CC3)n2C2CC2)c1C`, the growth rescue is 9.96%.
As for `Cc1nc2ccccc2n1C(=O)N1CCOCC1`, the figure is -12.1%; as for `CC1CCN(Cc2nc3c(c(=O)n(C)c(=O)n3C)n2CCc2ccccc2)CC1`, 768% (active); as for `Cc1ccc(S(=O)(=O)N(C)C)cc1NC(=O)COC(=O)/C=C/c1cccs1`, -3.27%.
Turning to `CCCCCCCCc1c(O)nc(-n2[nH]c(C)c(CCO)c2=O)[nH]c1=O`, the growth rescue is 605% (active).
As for `COc1cc(OC)c(C(=O)NCc2ccc3c(c2)OCO3)cc1OC`, the figure is 1.21%.
Take `Cc1ccc(S(=O)(=O)N2[C@@H](c3cccc4ccccc34)C(C(=O)O)=C[C@H]2C(C)(C)C)cc1`: the growth rescue is 29.9%.
For `CC1CC(C)CN(C(=O)CCNC(=O)Cn2cnc3ccccc3c2=O)C1` (stereo unspecified), the growth rescue is 0.101%.
As for `CCCCCc1c(C)nc(N2CCN(Cc3ccc4c(c3)OCO4)CC2)[nH]c1=O`, the figure is -20.3%; as for `CC1CCCN(Cc2nc3c(c(=O)n(C)c(=O)n3C)n2CC(=O)c2ccccc2)C1` (stereo unspecified), -2.98%; as for `CCCCNC(=O)CN1C(=O)NC(Cc2ccccc2)(Cc2ccccc2)C1=O`, -4.3%.
As for `CCOc1cc(/C=N/NC(=O)c2cc(-c3ccccc3)nc3ccccc23)ccc1O`, the figure is 15.1%.
As for `O=c1[nH]n2c(=O)c3c([nH]c2c1N=Nc1ccccc1)CCC3`, the figure is -13.5%; as for `COc1ccc(/C(C)=N/NC(=O)CCC(=O)Nc2ccc(Cl)cc2Cl)c(OC)c1`, 28.5%; as for `Cc1ccc(-c2cn3cc([N+](=O)[O-])ccc3n2)cc1`, 25%.
In the case of `CCOc1cc(/C=N/O)cc(Br)c1OC`, the growth rescue is 341% (active).
With `Cc1cc(C)c(OCC(=O)N/N=C/c2ccco2)c(C)c1`, the growth rescue is 568% (active).
As for `COc1cccc(/C=N/NC(=O)C(=O)N2CCCC2)c1`, the figure is 11%; as for `CCOC(=O)c1ccccc1N1C(=O)C2Sc3[nH]c(=O)sc3C(/C=C/c3ccccc3)C2C1=O` (stereo unspecified), 0.0979%.
As for `CCNc1nc(N)nc(Oc2ccc(OCC)nn2)n1`, the figure is 5.12%; as for `CCOC(=O)c1ccc(N2C(=O)CC(N(C)Cc3ccccc3)C2=O)cc1` (stereo unspecified), 94.8%.
To `CCOc1c(OC)cccc1C(=O)NCC1(c2ccccc2)CCCC1` belongs 1.09%.
As for `CCn1c(=N)c(C(=O)NCCCOC)cc2c(=O)n3cccc(C)c3nc21`, the growth rescue is 327% (active).
To `Cc1ccc(NC(=O)CCC(=O)N/N=C/c2ccco2)c(C)c1` belongs -4.26%; to `O=C1OCC2=C1C(c1ccccc1)CC(=O)N2c1cccc(F)c1` (stereo unspecified), 4.11%.
For the molecule `COc1cc(C2C(C#N)=C(N)Oc3n[nH]c(-c4ccccn4)c32)cc(OC)c1OC` (stereo unspecified), the growth rescue is -11.1%.
To `CCCCn1c(SCC(=O)NCCc2ccc(OC)c(OC)c2)nc2c1c(=O)n(C)c(=O)n2C` belongs -22.4%; to `Cc1ccc(N2C(=O)C3N=NN(CC(=O)N4N=C(c5cccc6ccccc56)CC4c4ccccc4)C3C2=O)cc1` (stereo unspecified), 376% (active).
Take `Cc1nn(Cc2ccc(F)cc2)c(C)c1NC(=O)c1noc2c1CCc1ccccc1-2`: the growth rescue is -2.02%.
As for `COc1cccc(CNC(=O)CCCC(=O)Nc2cccc([N+](=O)[O-])c2)c1`, the figure is -7.72%; as for `COc1cc(C(=O)OCC(=O)NC(C)CCc2ccccc2)cc(OC)c1OC` (stereo unspecified), 788% (active).
Take `Cc1ccccc1OCCC(=O)Nc1c(C)n(C)n(-c2ccccc2)c1=O`: the growth rescue was -23.7%.
To `COc1ccc(S(=O)(=O)N2CCCCCC2)cc1NC(=O)Cc1ccc(OC)c(OC)c1` belongs -10.8%; to `Cc1csc(NC(=S)Nc2cccc(Cl)c2)n1`, 817% (active); to `COc1ccc(C(=O)NCC2CCCN2S(=O)(=O)c2cccs2)cc1OC` (stereo unspecified), 134%.
For `Cc1cc(C)n2nc(SCC(=O)NC(=O)NCc3ccco3)nc2n1`, the growth rescue is 6.86%.
As for `COCC1CCN(C(=O)CCc2nnc(C3(c4ccc(Cl)cc4)CCC3)o2)C1` (stereo unspecified), the figure is -10.9%; as for `O=c1ccn(Cc2ccccc2Cl)cc1`, 1.62%.
`CC(C)C(NC(=O)c1ccc(Cl)cc1)C(=O)O` (stereo unspecified): the growth rescue is 5.56%.
As for `C=Cn1c(C(=O)O)ccc1-c1ccc(OC)cc1`, the figure is 6.91%; as for `CC(=O)c1ccc(NC(=O)c2ccc(-n3cncn3)c([N+](=O)[O-])c2)cc1`, 62.2%.
